BoNT-F LC inh: BoNT F light chain protease inhibition. Multiplex microsphere protease cleavage assay, flow cytometry. inhibition, % at 10 µM. 0.22% of 360,000 active. AID 588497; in the data active = inhibition above about 35%, passing the limit was not always enough; inconclusive = no clear call, values can overlap the other calls; note: plate controls were buffer without enzyme for full effect and enzyme alone for no effect
Bead autofluor: compound fluorescence in toxin protease inhibitor counterscreen; compound autofluorescence counterscreen, microsphere flow cytometry; active compounds read high; fluorescence intensity (no concentration beside the values); 3.1% of 360,000 active; AID 624483; in the data active = fluorescence intensity above about 16000; inconclusive = no clear call, values can overlap the other calls
Anthrax LF prot: anthrax lethal factor protease inhibition. P15917. multiplex microsphere protease cleavage assay, LF. inhibition, % at 10 µM. 0.12% of 360,000 active. AID 588501; note: plate controls were buffer without enzyme for full effect and enzyme alone for no effect
Target sequence (P15917 whole entry, looked up): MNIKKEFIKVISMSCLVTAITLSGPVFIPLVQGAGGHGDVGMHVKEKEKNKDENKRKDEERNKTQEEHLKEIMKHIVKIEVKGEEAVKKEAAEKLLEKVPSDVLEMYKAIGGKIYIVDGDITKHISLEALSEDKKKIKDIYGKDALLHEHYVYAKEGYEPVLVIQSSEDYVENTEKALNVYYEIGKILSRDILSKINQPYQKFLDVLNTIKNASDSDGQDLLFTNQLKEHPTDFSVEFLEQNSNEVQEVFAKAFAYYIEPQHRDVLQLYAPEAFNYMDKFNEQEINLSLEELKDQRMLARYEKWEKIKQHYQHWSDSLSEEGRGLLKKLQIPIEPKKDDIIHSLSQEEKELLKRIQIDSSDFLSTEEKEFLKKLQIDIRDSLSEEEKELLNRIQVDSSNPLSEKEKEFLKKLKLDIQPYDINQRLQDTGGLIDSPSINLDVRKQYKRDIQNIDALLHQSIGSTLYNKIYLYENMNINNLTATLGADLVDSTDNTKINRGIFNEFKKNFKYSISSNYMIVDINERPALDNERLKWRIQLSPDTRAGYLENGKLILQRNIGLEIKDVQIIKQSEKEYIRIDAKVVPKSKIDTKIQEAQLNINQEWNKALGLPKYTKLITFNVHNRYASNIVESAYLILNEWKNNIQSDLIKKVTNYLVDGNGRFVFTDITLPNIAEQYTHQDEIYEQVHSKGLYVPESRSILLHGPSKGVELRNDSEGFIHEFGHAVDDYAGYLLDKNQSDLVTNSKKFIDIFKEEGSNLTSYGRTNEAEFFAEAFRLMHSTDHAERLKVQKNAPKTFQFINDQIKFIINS
BoNT A protease: BoNT A light chain protease inhibition. multiplex microsphere protease substrate cleavage, flow cytometry. AID 588499. 0.17% of 360,000 active. inhibition, % at 10 µM; note: plate controls were buffer without enzyme for full effect and enzyme alone for no effect
Numbers without * were called inactive; ? = inconclusive. The list is not random: actives were taken first. Their share in the collection is about 3.5%. Cut-off read from the data, not from the text of the source, unless noted: active = inhibition above about 30%; inconclusive = no clear call, values can overlap the other calls; inactive = below that.

SMILES | BoNT-F LC inh | Bead autofluor | Anthrax LF prot | BoNT A protease
C[C@@H]1CN([C@@H](C)CO)S(=O)(=O)c2ccc(C#CC(C)(C)O)cc2O[C@H]1CN(C)C(=O)C1CCCCC1 | -1 | 3758 | 8 | 0
Cc1ccc(OCC(=O)Nc2cccc(-c3nnc(-c4ccccc4)o3)c2)c(C)c1 | 3 | 21189* | -3 | ?
COc1cc(NC(=O)Nc2nc(C(N)Cc3ccc(C(F)(F)F)cc3)cs2)cc(OC)c1OC (centres undefined) | -22 | 3685 | -3 | 0
CN(C)/C=C/C(=O)c1cccc(Cl)c1 | -5 | 16675* | -4 | -1
CCc1ccc(C(C)NC(=O)Cn2cnc3c(=O)n(C)c(=O)n(C)c32)cc1 (centres undefined) | 0 | 16189* | -1 | 0
O=C(NCCCCNC(=O)c1ccc(Br)s1)c1ccc(Br)s1 | -1 | 20047* | 0 | ?
CCOCN(C(=O)Cn1cnc2ccccc21)c1c(C)cccc1CC | -2 | 5182 | -5 | 0
COCCCNC(=O)c1c(N)n(-c2ccc3c(c2)OCO3)c2nc3ccccc3nc12 | -5 | 4028 | 8 | 11
O=C(O)c1ccc(NS(=O)(=O)c2ccc(Cl)cc2)cc1 | -2 | 21092* | -5 | -1
COc1ccc(C(CC(=O)O)NC(=O)c2cccs2)cc1 (centres undefined) | -6 | 16500* | -7 | -2
Cc1cc(C2=CC(=O)C[C@H](c3ccc(F)cc3)C2)ccc1F | 0 | 3615 | -4 | 0
CCCCCCn1c(=O)n2n(c1=O)[C@@H]1CN(S(=O)(=O)c3ccc(C)cc3)C[C@]1(O)[C@@H](OC(=O)Nc1cccs1)C2 | -4 | 4289 | -5 | 0
Cc1ccc(-c2csc3nc(C)n(N)c(=O)c23)o1 | 0 | 22183* | -1 | ?
Cc1cccc(N2CCN(C(=O)CCNC(=O)Cn3ccc4ccccc4c3=O)CC2)c1C | 10 | 19164* | -19 | ?
CC(=O)Nc1ccc(C(=O)/C=C/c2ccco2)cc1 | -17 | 2568 | -6 | 1
N/C(=N\OC(=O)c1ccccc1)c1ccn[nH]1 | 6 | 6077 | ? | -2
COc1ccc(N(C)S(=O)(=O)c2c(C)[nH]c(=O)[nH]c2=O)cc1 | 10 | 4122 | 5 | 0
O=C(NC1CCCCC1)C(c1ccc(O)cc1)N(CC1CCCO1)C(=O)C1COc2ccccc2O1 (centres undefined) | 0 | 20282* | 0 | 0
O=C(NCCN1CCOCC1)C(=O)NCC1OCCN1S(=O)(=O)c1ccc(Cl)cc1 (centres undefined) | 1 | 3659 | -3 | -1
O=C(C1CC(c2ccccc2O)=NO1)N1CCC2(CC1)OCCO2 (centres undefined) | 7 | 20077* | 0 | 6
COc1ccc(C(=O)Cn2c3ccccc3n3nc(CCC(=O)O)c(=O)nc23)cc1OC | -1 | 20229* | 2 | 0
Cc1cc(C(C)(C)C)cc(S(=O)(=O)Nc2ccc(O)c(C(=O)O)c2)c1C | 3 | 20140* | 0 | ?
CC(C)(C)S(=O)(=O)N1C[C@H]2CC/C=C\C/C(c3ccccc3)=C\2[C@@H]1CCO | -4 | 4239 | 0 | 0
O=C(Nc1ccc(-c2nc3ccccc3o2)cc1)c1cc(-n2cnnc2)ccc1Cl | -2 | 23846* | -1 | 0
CC1(C(=O)O)CCCN1C(=O)c1ccco1 (centres undefined) | -2 | 2901 | 0 | 0
SMILES | BoNT-F LC inh | Bead autofluor | Anthrax LF prot | BoNT A protease
CCOC(=O)C1=C(C)N=C2SC(C(=O)OC)=CC(=O)N2C1c1cccc(OC)c1 (centres undefined) | -4 | 19879* | -2 | 0
Cc1cc(-c2ccccc2)nc(=O)[nH]1 | -8 | 4132 | -1 | -1
CCCc1[nH]n(-c2nc3ccccc3s2)c(=O)c1C=NCC1CCCO1 (centres undefined) | 6 | 19952* | -6 | 5
Cc1ccc(NC(=S)NNC(=O)c2ccco2)cc1 | 2 | 21506* | 0 | 2
O=C(CN1CCN(c2nc(-c3ccc(F)cc3)cs2)CC1)Nc1ccc2c(c1)OCO2 | -6 | 16899* | -5 | -2
COc1cccc(C2C(C(=O)Nc3cccnc3)=C(C)Nc3nnnn32)c1OC (centres undefined) | 1 | 4340 | 2 | 0
Cc1ccc(CNC(=O)C2CCCN2C(=O)Nc2ccc(C)cc2)cc1 (centres undefined) | 8 | 3392 | 2 | -2
CCOC(=O)N1CCN(C(=O)/C(=C/c2cccc3ccccc23)NC(=O)c2ccc(OC)cc2)CC1 | -5 | 24028* | -2 | -2
Cc1ccc([C@H]2C[C@H](O)[C@@H](n3cc(C4CC4)nn3)CN2Cc2cccs2)cc1 | -7 | 3141 | -8 | 0
Cc1ccc(S(=O)(=O)N(C)c2ccc(C(=O)NCCc3ccccc3)cc2)cc1 | 9 | 4904 | 0 | 2
O=C(Nc1cccc(O)c1)c1cccc(S(=O)(=O)N2CCCCCC2)c1 | -4 | 3670 | 10 | 2
COCC(=O)Nc1nc(-c2ccc([N+](=O)[O-])cc2)cs1 | -5 | 4556 | 0 | -1
O=C(Nc1ccccc1)C(Cc1cccs1)c1nn[nH]n1 (centres undefined) | -14 | 8683 | -8 | -1
CCCCCc1nnc(N)s1 | -1 | 16328* | -4 | -1
Cc1oc2c(c1C(=O)Nc1ccc(C(=O)O)cc1)CCCC2 | 1 | 17117* | -2 | -1
Cc1oc(-c2ccccc2F)nc1CN1CCC(C(=O)NC2CCCCCCC2)CC1 | 2 | 16243* | -1 | 1
Cc1ccc2c(c1)N(CC(=O)c1cccc(Cl)c1)C(=O)C(C)O2 (centres undefined) | -2 | 23986* | -4 | -2
Cn1cnc(S(=O)(=O)N2CCCCC2c2cc(C(=O)NCc3ccc(Cl)c(Cl)c3)no2)c1 (centres undefined) | -1 | 3411 | 2 | 0
Cc1cc2nc(-c3ccc(Cl)cc3)c(Cc3ccsc3)n2c(C)c1Br | -5 | 4655 | 3 | 2
CC(CSC(=O)c1ccccc1)C(=O)N1c2ccccc2CC1C(=O)O (centres undefined) | -10 | 6750 | -2 | 0
CN(C)C(=S)Oc1ccccc1C1SCCS1 | -9 | 4404 | -3 | -1
COc1ccc(Cc2nnc(SCC(=O)NC(C)c3ccccc3)o2)cc1 (centres undefined) | 1 | 22651* | 1 | 2
CC(NS(C)(=O)=O)C(c1cccs1)N1CCN(C)CC1 (centres undefined) | 2 | 16401* | -3 | 0
CN(C)c1ccc(C(=O)c2ccccc2)cc1 | -3 | 17206* | -2 | -2
Cc1nc(Nc2ccc(Cl)c(Cl)c2)sc1C(/C=C/c1ccc2c(c1)OCO2)=NNc1ccc([N+](=O)[O-])cc1[N+](=O)[O-] | -21 | 3202 | -5 | 0
SMILES | BoNT-F LC inh | Bead autofluor | Anthrax LF prot | BoNT A protease
CC(C)(COC(=O)c1ccccc1)N1CC2CCC(C1)O2 | -2 | 2794 | 0 | 0
Cc1oc2cc(O)ccc2c(=O)c1N1C(=O)c2ccccc2C1=O | -1 | 19700* | -3 | 1
CCOC(=O)N1CCN(C(=O)CSCc2ccccc2)CC1 | -3 | 2165 | -1 | 0
COc1ccc(CCn2c(=N)c(S(=O)(=O)c3ccccc3)cc3c(=O)n4ccccc4nc32)cc1 | 6 | 5759 | 2 | 3
CCN1C(=O)C(CC(=O)Nc2ccc(OC)cc2)N(Cc2cccs2)C1=S (centres undefined) | -4 | 16912* | -2 | ?
Cc1ccc(C(=O)NNC(=O)c2cc(OCC(F)(F)F)ccc2OCC(F)(F)F)cc1 | -9 | 21489* | -2 | ?
CCCOc1ccc2c(=O)c(N3C(=O)c4ccccc4C3=O)c(C)oc2c1 | -1 | 20166* | -4 | 0

High-throughput results (PubChem BioAssay)
